PubChem BioAssay (Tox21)
Inconclusive results are not listed. Active and inactive are the calls of the source. The call rests on the fitted dose curve; in most records, active means well fitted activation curve with a large enough effect in the signal ratio in the repeat runs (not every such curve was filed as active); inconclusive means weak or mixed curves, or effect the other way; inactive means flat fitted curve, though single readings scatter; the % refers to the signal ratio.

Assay: qHTS assay to identify small molecule agonists of the endoplasmic reticulum stress response signaling pathway (AID 1159516)
Details: ESRE-bla HeLa, ER stress beta-lactamase reporter, 5 h; series mostly up to 61 µM; activation: at the top concentration
Description: National Center for Advancing Translational Sciences [NCATS]
NIH Chemical Genomics Center [NCGC]
U.S. Environmental Protection Agency [EPA]
National Institutes of Environmental Health Sciences [NIEHS]
National Toxicology Program [NTP]
U.S. Food and Drug Administration [FDA]
Endoplasmic Reticulum (ER) plays an important role in cellular signaling, protein folding/maturation, stress response, lipid biosynthesis, calcium storage and release etc. Under stress conditions, proteins in ER misfold or unfold, and leading to the expression of ER stress responsive genes. ER stress has been associated with a variety of pathophysiological conditions such as cancer, inflammation, neurodegenerative diseases, diabetes, ischemic heart disease etc. To identify the compounds that induce ER stress response, an ER stress reporter cell line, CellSensor ESRE-bla HeLa (Life Technologies, Carlsbad, CA) containing a beta-lactamase reporter gene under control of the Endoplasmic reticulum Stress Response Element (ESRE) was used to screen Tox21 10K compound library.
Tox21 Assay Protocol Summary:
ESRE-bla HeLa cells were dispensed at 1,500 cells/6 uL of assay medium per well into black wall/clear-bottom 1536-well plates using a Multidrop Combi (ThermoFisher Scientific, Waltham, MA) dispenser. After the assay plates were incubated at 37 C and 5% CO2 for an overnight, 23 nL of compounds dissolved in DMSO, positive controls or DMSO only was transferred to the assay plate by a Pintool station (Kalypsys, San Diego, CA). The assay plates were incubated at 37 C and 5% CO2 for 5 hr. One uL of LiveBLAzer B/G FRET substrate (Life Technologies) was added using a Flying Reagent Dispenser (Aurora Discovery, San Diego, CA) and the plates were incubated at room temperature for 2 hr. Fluorescence intensity (405 nm excitation, 460 nm and 530 nm emissions) was measured using an Envision plate reader (PerkinElmer, Shelton, CT).
On the % scale 0 is the no-effect control and ±100 the full control effect.

SMILES	activation
NS(=O)(=O)c1ccc(NC(=O)CCC(=O)O)cc1	1.95% (inactive)
CC(C)(C)c1nnc(NS(=O)(=O)c2ccc(N)cc2)s1	0.805% (inactive)
CC(C)(C)c1n[nH]c(=S)n(N)c1=O	-0.115% (inactive)
CCCCCCCCCC(C)=O	-0.179% [at 78.8 µM] (inactive)
COCCOCCOCCOCCO	0.234% (inactive)
Nc1ccc([N+](=O)[O-])c(N)c1	-0.252% (inactive)
COCCOC(=O)C1=C(C)NC(C)=C(C(=O)OC(C)C)C1c1cccc([N+](=O)[O-])c1 (stereo not given)	-6.64% (inactive)
N[C@@H](CCC(=O)Nc1ccc([N+](=O)[O-])cc1)C(=O)O	-0.262% (inactive)
CC[C@H](C)C(=O)O[C@H]1C[C@H](O)C=C2C=C[C@H](C)[C@H](CC[C@@H](O)C[C@@H](O)CC(=O)O)[C@H]21	-2.48% (inactive)
Cc1cc2cc3c(C)cc(=O)oc3c(C)c2o1	-0.355% (inactive)
CC(=O)NCc1c(I)c(NC(C)=O)c(I)c(C(=O)O)c1I	-0.369% (inactive)
CC(=O)/C=C/C1C(C)=CCC(C)C1(C)C (stereo not given)	-5.14% (inactive)
CNS(=O)(=O)CCc1ccc2[nH]cc(C3CCN(C)CC3)c2c1	0.437% (inactive)
C[C@@H](O)[C@H]1C(=O)N2C(C(=O)O)=C(SCCN=CN)C[C@H]12	-3.46% (inactive)
CCC(C=O)CC	0.472% [at 78.8 µM] (inactive)
CC(C)=O	0.0925% (inactive)
CC(C)C(=O)OCc1cccc(OC(=O)[C@@H]2N3C(=O)[C@@H](NC(=O)Cc4ccccc4)[C@H]3SC2(C)C)c1	-3.07% (inactive)
O=C(OCC(O)CO)c1ccccc1Nc1ccnc2c(C(F)(F)F)cccc12 (stereo not given)	-6.64% (inactive)
CC(=O)OC(C)OC(=O)C(C)c1ccc(-c2ccccc2)c(F)c1 (stereo not given)	-1.57% (inactive)
Nc1cccc(O)c1	0.992% [at 78.8 µM] (inactive)

SMILES	activation
C[Si](C)=O	-1.7% [at 6.95 µM] (inactive)
Cc1cc(C(C)(C)C)c(O)c(C)c1CC1=NCCN1	0.872% (inactive)
O=C(/N=N/C(=O)OCc1ccccc1)OCc1ccccc1	-0.701% (inactive)
COc1ccc2c(c1OC)C(=O)O[C@@H]2[C@H]1c2c(cc3c(c2OC)OCO3)CCN1C	0.132% (inactive)
CCO[Si](CCCS)(OCC)OCC	-1.2% (inactive)
C=C(C)C(=O)OCCNC(C)(C)C	-0.138% (inactive)
C=CC(OCC)OCC	1.16% (inactive)
C=C1CC/C=C(\C)CC[C@@H]2[C@@H]1CC2(C)C	0.0134% (inactive)
COC(=O)CCCCCCCC(=O)OC	-0.152% (inactive)
CCC(C)(CCC(C)C)C(=O)O (stereo not given)	0.744% (inactive)
Oc1ccccc1-c1nnco1	2.77% (inactive)
CC(CO)c1ccccc1 (stereo not given)	5.2% (inactive)
O=C(O)CCSSCCC(=O)O	-0.12% [at 78.8 µM] (inactive)
O=C1c2cccc3c2[C@H](CCC3)CN1[C@@H]1CN2CCC1CC2	-4.67% (inactive)
O=C(O)C(=O)Cc1ccccc1	6.93% (inactive)
CC(C)OC(=O)CCCCC(=O)OC(C)C	-4.54% (inactive)
OCCN(CCO)c1cccc(Cl)c1	-0.0371% (inactive)
CC(C(=O)O)c1ccc2c(c1)CC(=O)c1ccccc1S2 (stereo not given)	-2.84% (inactive)
O=C(O)Cc1ccc(Cl)cc1Cl	4.68% (inactive)
Cc1ccccc1N=O	-5.44% [at 78.8 µM] (inactive)
